Screens: PubChem BioAssay, several laboratories
Sampled rows, rich in hits. Any-hit rate of the full collection: about 2.8%.
AHR activator – AHR activators, primary screen, cell-based, luminescence, luciferase reporter, human | activation, % at 5 µM | AHR-responsive luciferase reporter cells | actives 2.5% (n = 320,000) | AID 2796, 2010 | Aryl hydrocarbon receptor (Homo sapiens), P35869; in the data active means activation above about 47%;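 further: 0% = vehicle wells and 100% = reference agonist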
p-CIP stab down – p/CIP-EGFP fusion destabilizers, primary screen, fluorescence, F442A cells; Q05BA5; 16 h; decrease of EGFP signal, % at 10 µM; actives 0.01% (n = 290,000);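 active means EGFP signal decrease of at least 30% at 10 µM or well 3 SD below plate mean, unless failing retest; inactive means the rest, including hits failing retest or dose response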
Target sequence (Q05BA5 1-1403): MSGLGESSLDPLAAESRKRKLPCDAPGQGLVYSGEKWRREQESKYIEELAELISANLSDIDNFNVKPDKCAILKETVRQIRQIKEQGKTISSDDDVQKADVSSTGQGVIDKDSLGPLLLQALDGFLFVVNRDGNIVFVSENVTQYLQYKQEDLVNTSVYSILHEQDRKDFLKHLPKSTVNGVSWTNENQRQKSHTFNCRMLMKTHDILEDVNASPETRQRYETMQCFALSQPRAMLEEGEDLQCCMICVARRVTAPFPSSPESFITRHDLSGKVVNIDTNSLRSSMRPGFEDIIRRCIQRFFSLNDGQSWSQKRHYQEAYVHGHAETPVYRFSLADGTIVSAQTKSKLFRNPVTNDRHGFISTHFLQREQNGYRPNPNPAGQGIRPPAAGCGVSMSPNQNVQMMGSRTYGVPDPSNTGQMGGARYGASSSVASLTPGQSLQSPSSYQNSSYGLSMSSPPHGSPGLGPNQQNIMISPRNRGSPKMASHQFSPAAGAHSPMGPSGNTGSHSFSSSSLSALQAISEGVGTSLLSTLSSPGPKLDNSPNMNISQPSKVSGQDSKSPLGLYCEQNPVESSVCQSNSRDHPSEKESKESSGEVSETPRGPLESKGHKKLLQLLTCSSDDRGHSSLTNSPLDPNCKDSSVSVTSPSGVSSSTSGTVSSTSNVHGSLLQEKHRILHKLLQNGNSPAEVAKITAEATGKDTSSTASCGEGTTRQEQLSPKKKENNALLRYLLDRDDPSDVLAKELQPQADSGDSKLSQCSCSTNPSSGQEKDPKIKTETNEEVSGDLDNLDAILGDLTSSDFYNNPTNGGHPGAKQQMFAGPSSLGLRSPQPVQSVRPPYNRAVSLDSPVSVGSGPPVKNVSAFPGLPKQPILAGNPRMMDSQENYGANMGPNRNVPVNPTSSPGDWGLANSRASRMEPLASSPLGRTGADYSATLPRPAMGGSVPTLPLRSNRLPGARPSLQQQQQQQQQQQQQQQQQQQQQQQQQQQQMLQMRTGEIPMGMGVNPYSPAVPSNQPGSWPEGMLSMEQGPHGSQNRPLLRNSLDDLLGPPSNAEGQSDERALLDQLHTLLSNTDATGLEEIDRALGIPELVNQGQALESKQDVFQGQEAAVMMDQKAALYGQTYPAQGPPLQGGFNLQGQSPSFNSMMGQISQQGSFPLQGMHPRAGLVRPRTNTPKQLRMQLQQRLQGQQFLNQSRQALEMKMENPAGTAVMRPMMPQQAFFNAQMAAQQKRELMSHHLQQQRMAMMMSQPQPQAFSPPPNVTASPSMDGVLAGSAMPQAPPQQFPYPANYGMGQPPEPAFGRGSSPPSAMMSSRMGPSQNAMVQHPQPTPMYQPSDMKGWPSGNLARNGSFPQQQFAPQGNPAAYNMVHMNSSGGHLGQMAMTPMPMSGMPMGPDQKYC
PolyA inh – polyadenylation inhibitors in yeast reporter cells, primary screen, luminescence, S. cerevisiae; S. cerevisiae SKY197-pL101 polyadenylation reporter, beta-gal luminescence; efflux-impaired pdr1/pdr3 knockout yeast; score 100 = 6 SD above DMSO; activity score, % at 12 µM; actives 0.02% (n = 300,000);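 active means lowest replicate activity score at least 50, where 100 means six control SD above control mean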;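 further: yeast exposed to compound for 9 h at 30 °C; higher score means more reporter readthrough which indicates perturbed polyadenylation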
HIF activator – HIF pathway transcriptional activators, primary screen, cell-based, U2OS HRE-luciferase, luminescence; U2OS HRE-luciferase reporter; normalized: DMSO 0%, desferrioxamine 100%; activation, % at 7.5 µM (by protocol); actives 0.32% (n = 300,000); AID 1910, 2009;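 active means mean activation of at least 10% of the iron chelator positive control signal, with at least half of replicates also reaching 10%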
Platelet DG rel – inhibitors of platelet dense granule secretion, primary screen, cell-based, MLPCN, human platelets. human platelet-rich plasma, SFLLRN dense granule ATP release, luminescence. inhibition, %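 (compounds screened at 7.5 µM in platelet-rich plasma)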. actives 0.22% (n = 300,000). AID 1663, 2009;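 active means mean replicate score, as percent of positive control, at or above 50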
* hit, by the source's call; ? = inconclusive; . = not tested or not shown.

SMILES	AHR activator	p-CIP stab down	PolyA inh	HIF activator	Platelet DG rel
O=C(c1cccc(S(=O)(=O)N2CCCC2)c1)N1CCOCC1	-2	.	.	.	.
N#Cc1ccc(-c2ccc(C3Nc4ccccc4C(=O)N3O)o2)cc1 (centres undefined)	-1	.	.	.	.
C=CCS/C(N)=N\N=C\c1c(O)ccc2ccccc12	56*	0	-26	3	0
COc1ccc(-c2nc(-c3cccs3)c(-c3cccs3)[nH]2)cc1O	48*	-2	-3	1	-4
O=C(COC(=O)CNC(=O)c1ccc(Cl)c([N+](=O)[O-])c1)NNC(=O)c1ccccc1F	2	.	.	.	.
Cc1cc(C)[n+]2[nH]c(N)c(N=Nc3ccccc3)c2n1	70*	.	-1	0	8
Cn1c2ccccc2n2c(=O)c(Cl)c(-c3ccccc3)c(C#N)c12	59*	-4	-20	0	-24
Nc1ccc(N2CCCCC2)c(Cl)c1	0	-5	-1	0	2
COc1cc(N)ccc1NC(=O)c1cccs1	60*	0	-2	0	.
COc1ccc(CC(=O)N2CCN(c3ccc(C4=NNC(=O)CC4C)cc3)CC2)cc1 (centres undefined)	39	-18	13	0	67*
O=c1c(Cl)c(Cl)cnn1Cc1nnc(-c2ccccc2Br)o1	.	-29	-25	1	9
CCOc1ccc(N2CC(=O)N/C2=N\c2nc(C)cc(C)n2)cc1	50*	-12	0	0	14
O=c1c2cccnc2[nH]c(=S)n1Cc1ccccc1	-1	-13	2	2	-13
CCOC(=O)c1sc2nc(CSc3ccccc3)nc(N3CCC(C(N)=O)CC3)c2c1C	-4	40*	-12	-1	-5
O=C(/C=C/c1cc(Br)ccc1F)Nc1cccnc1	20	-3	-6	2	-7
CC(=O)Nc1cccc(NC(=O)COc2ccc3c(c2)OCO3)c1	3	-5	-6	2	0
CC1CCc2c(sc(Nc3nc4c(F)cccc4s3)c2C(N)=O)C1 (centres undefined)	56*	-10	-1	0	0
Oc1ccc(CN2CCN(Cc3ccccc3)CC2)c2cccnc12	-1	.	-23	11*	-2
CCc1nc(N2CCN(C(=O)c3ccco3)CC2)c2c3c(sc2n1)CCCC3	2	-12	-2	499*	-2
N#CCSc1ccsc1C(=O)Nc1ccc(F)cc1	50*	-7	1	1	-3
C/C(=C\C(=O)c1ccc(Br)cc1)NCc1ccc(C)cc1	9	2	-2	0	-3
CC1(C)CC(=O)C(CC2C(=O)CC(C)(C)CC2=O)C(=O)C1	-3	-2	-14	54*	-3
O=C(COc1ccc([N+](=O)[O-])cc1)Nc1ccc2c(c1)CCC2	7	.	.	.	.
COC(=O)c1ccc(CSc2nnc(C)s2)cc1	3	-14	-16	3	2
CCN(CC)CCn1c2c(c(SCC(=O)Nc3ccccc3Cl)nc1=O)CCC2	0	.	-11	0	6
SMILES	AHR activator	p-CIP stab down	PolyA inh	HIF activator	Platelet DG rel
CCOC(=O)Cc1csc(NC(=O)c2ccc(Br)s2)n1	8	-6	-9	0	-2
O=C(Nc1nc2c(F)cccc2s1)C1CC1	48*	-1	8	2	-8
COc1ccc2sc(-c3ccccc3OC)c(C#CCCO)c2c1	74*	.	.	.	.
N#CCc1cnc2ccccc2n1	35	1	13	0	6
FC(F)(F)c1cnc(N2CCN(C(=S)NCc3ccccc3)CC2)c(Cl)c1	-7	-6	-11	45*	0
Cc1ccc(C(=O)N/N=C/c2c(O)ccc3ccccc23)cn1	28	-5	1	37*	-5
COc1ccc(OCCN2C(=O)c3ccccc3C2=O)cc1	-4	1	-18	0	-1
CCn1c(=N)n(CC(O)c2ccccc2)c2ccccc21 (centres undefined)	5	-19	5	0	8
Cc1cccc(Nc2nc(-c3ccncc3)cs2)c1	54*	-5	-12	4	-16
O=C(Nc1ccc(C(F)(F)F)cc1)c1ccccc1	53*	.	.	.	.
CC1(C)NC(=O)N(CC(=O)OCC(=O)NC(=O)c2ccccc2)C1=O	-1	.	-2	0	-21
Cc1[nH]c2ccccc2c1C(=O)CN1CCC(C)CC1	56*	-6	7	0	6
CCCn1c(=O)n(C)c(=O)c2c(SCC(=O)NCC(c3ccccc3)N(C)C)nc(CC(C)C)nc21 (centres undefined)	-2	-6	3	1	-3
CCOc1ccccc1NC(=O)c1ccccc1-c1ccccc1	4	-9	-16	0	-2
CCCC(=O)NC(c1ccc(N(C)C)cc1)c1ccc2cccnc2c1O (centres undefined)	2	-5	-15	48*	0
C/C(=N\Nc1ccc(Cl)cc1)c1ccccn1	68*	4	-9	0	2
Brc1ccc(-c2ccc(CNCc3ccccn3)o2)cc1	14	-2	0	1	2
COc1ccc(C(=O)/C=C/Nc2ccc(S(=O)(=O)Nc3cc(OC)nc(OC)n3)cc2)c(OC)c1	0	-6	7	0	-13
O=C(N/N=C/c1c(O)ccc2ccccc12)c1cccnc1	73*	28	8	83*	-3
COc1ccc(-c2csc(-c3cc4ccccc4oc3=N)n2)cc1	50*	0	1	0	3
O=C(Nn1c(-c2ccccc2)nc2ccccc2c1=O)c1ccco1	58*	-15	8	0	-7
CC(NC(=O)CN1C(=O)NC2(CCCCCC2)C1=O)c1ccccc1Cl (centres undefined)	-1	.	.	.	.
Clc1ccc(-c2csc(Nc3cccnc3)n2)cc1	81*	-3	-6	4	-7
Cc1sc(NC(=O)c2ccco2)c(CN2CCC(C)CC2)c1C	11	-16	-6	51*	-2
O=C(N/N=C/c1cccc(O)c1)N/N=C/c1cccc(O)c1	8	-6	22	-1	13
CCOC(=O)c1c(C)[nH]c(C(=O)OCC(=O)N(CC(C)C)C2CCS(=O)(=O)C2)c1C (centres undefined)	2	.	.	.	.
Cc1ccc(-n2nnnc2SCC(=O)Nc2ccc3c(c2)OCCO3)cc1C	2	-8	-14	0	2
Cn1c2ccccc2c2n[nH]c(=S)nc21	75*	10	?	1	16
